# The whole screen tested about 410,000 compounds, of which about 2,000 (0.49%) were called active. Roughly 8% stayed inconclusive and do not appear here. The list comes from a sample in which actives are over-represented; it also holds similar structures and randomly drawn compounds. A number with no mark means an inactive call. The call rests on the fitted dose curve; tested in HEK293 reporter line.
# Assay: qHTS Assay for Foot and Mouth Disease Virus Antivirals: Primary Screen against the MLPCN compound library; further: nearly all actives have a fitted effect of over 55% in size
# Details: FMDV antiviral cell-based qHTS; series mostly up to 57.9 µM; activity, negative = inhibition: at the top concentration
# Potency means the concentration at half of the fitted maximal effect.
Compound,"activity, negative = inhibition [%]",Potency
Cc1cc(C)nc(NS(=O)(=O)c2ccc(-n3cccc3)cc2)n1,116,–
CCCCn1nc2cc(C(=O)NCC34CC5CC(CC(C5)C3)C4)ccc2c1OC,-35.6,–
FC(F)(F)c1nnc(-c2ccccc2)nc1Oc1ccc(Cl)cc1Cl,-36.6,–
COc1cc(CNc2ncnc3c2ncn3[C@H]2CN(Cc3ccc(F)cc3)C[C@@H](CO)O2)cc(OC)c1OC,-34,–
O=C(Oc1cccc(/C=N/Nc2nc(N3CCOCC3)nc(N3CCOCC3)n2)c1)c1ccco1,-35.2,–
CCOc1ccc(CCNC(=O)COC(=O)COc2cc(C)cc(C)c2)cc1OCC,-24.7,–
Cc1nn2c3c(cnc2c1-c1ccc(F)cc1)C(=O)CC(c1ccccc1)C3 (stereo unspecified),-35.2,–
CC(C)Oc1ccc(C(=O)Nc2ccc3oc(-c4ccncc4)nc3c2)cc1,-28.6,–
CCc1ccc(C(=O)C[n+]2cccc3cc(OC)ccc32)cc1,–,8.91 µM (active)
Brc1ccc(C2C3=C(Nc4ncnn42)c2ccccc2OC3c2ccncc2)cc1 (stereo unspecified),–,17.8 µM (active)
CCOc1ccc(N2C(=O)S/C(=C\c3cc(OC)c(OC)c(OC)c3)C2=O)cc1,–,10 µM (active)
COc1ccc(CC(=O)Nc2nc(-c3ccc(OC)c(OC)c3)cs2)cc1OC,-36.1,–
O=C(Nc1ccc(N2CCOCC2)cc1)c1cnccn1,–,12.6 µM (active)
COc1ccc2[nH]cc(CCNc3ccnc(-c4c(C)noc4C)n3)c2c1,-36.4,–
CCOC(=O)Cn1nc(C)c(NC(=O)COc2ccc(OC)cc2)c1C,-31.4,–
CSc1nc(Nc2ccc(C)cc2C)cc(-c2ccccc2)n1,-34.8,–

Compound,"activity, negative = inhibition [%]",Potency
CCOC(=O)C1(Cc2ccccc2)CCN(Cc2cccn2-c2cccnc2)CC1,-33.3,–
COc1ccccc1C(CNC(=O)c1ccc(-c2ccccc2Cl)o1)N1CCCC1 (stereo unspecified),-35.2,–
CC(C)(C)OC(=O)CNC(=O)c1[nH]cnc1C(=O)N[C@@H](CCCCNC(=O)OC(C)(C)C)C(=O)OC(C)(C)C,-33.6,–
C=CC[C@@H](CC(=O)OC(C)(C)C)C(=O)OC[C@@H]1CCCN1C(=O)[C@@H](CC=C)CC(=O)N[C@H](CO)Cc1ccccc1,–,14.1 µM (active)
COCc1ccc(C(=O)Nc2cccc(S(=O)(=O)N(C)c3ccccc3)c2)cc1,–,15.8 µM (active)
O=S(=O)(c1ccc(Cl)cc1)N1CCc2ccccc21,-35.5,–
O=C(COc1ccc(F)cc1)Nc1ccc2nc(SCC(=O)N3CCc4ccccc43)sc2c1,-35.2,–
O=C(c1ccco1)N1CCN(c2ncnc3c(-c4ccc(Cl)cc4)nsc23)CC1,-30.7,–
COC(=O)c1ccc(CSc2ncnc3ccccc23)o1,-30.7,–
FC(F)(F)c1cc(-c2cccs2)nc(-n2cc(Br)cn2)n1,-39.4,–
Cc1ccc(-c2csc(Nc3ccc(S(N)(=O)=O)cc3)n2)o1,-30.9,–
Cc1ccc(NC(=O)C(=O)NCC2(c3ccccc3)CCCC2)cc1C,-33.4,–
COc1ccc(C(=O)NCC(=O)N2CCN(C(=O)c3ccco3)CC2)cc1[N+](=O)[O-],-58.7,–
Cn1c2ccccc2c(=O)c2ccc(C#CC3(O)CCCCC3)cc21,–,17.8 µM (active)
Nc1nonc1C(=O)NCCNCc1ccc(Cl)c(Cl)c1,-37,–

# — PubChem BioAssay AID1347131 (National Center for Advancing Translational Sciences (NCATS), 2019)
